Compounds without any hit were thinned out: in the full panel of roughly 79,000, 15% have a hit. Active and inactive are the calls of the source. Cut-off read from the data, not from the text of the source: active = growth inhibition above about 70%; inactive = the rest.
Legend:
[1] = NCI Yeast Anticancer Drug Screen. Data for the rad52 strain (AID 147);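 note: 0% = growth of vehicle-treated control cultures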; details: S. cerevisiae rad52 mutant growth inhibition, active compounds read high
Procedure, shortened: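 Read-out: growth inhibition versus vehicle-treated controls. Cells were a DNA repair-deficient yeast strain treated with compounds.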

[2] = NCI Yeast Anticancer Drug Screen. Data for the wt1 strain (AID 149);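 note: 0% = growth of vehicle-treated wt1 cultures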; details: S. cerevisiae wt1 strain (SPY 50644) growth inhibition, active compounds read high
Procedure, shortened: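 Yeast wt1 strain exposed to compounds; growth inhibition measured relative to vehicle-treated controls.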

[3] = NCI Yeast Anticancer Drug Screen. Data for the rad50EPP+ strain (AID 151);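 note: 0% = growth of vehicle-treated control cultures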; details: S. cerevisiae rad50 mutant strain, active compounds read high
Procedure, shortened: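 Growth inhibition read against vehicle controls in rad50EPP+ yeast, a strain altered in DNA damage repair, after compound exposure.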

[4] = NCI Yeast Anticancer Drug Screen. Data for the mgt1 strain (AID 153); details: S. cerevisiae mgt1 mutant growth inhibition, active compounds read high
Procedure, shortened: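 mgt1 yeast grown with test compound; read-out is growth inhibition versus vehicle-treated cultures.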

[5] = NCI Yeast Anticancer Drug Screen. Data for the rad50 strain (AID 155);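 note: 0% = growth of vehicle-only cultures of the same strain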; details: S. cerevisiae rad50 strain growth inhibition, active compounds read high
Procedure, shortened: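 Yeast carrying a defined DNA repair defect were exposed to test compounds, and growth was compared with vehicle-treated controls to give percent inhibition.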

[6] = NCI Yeast Anticancer Drug Screen. Data for the mec2-1 strain (AID 157); details: S. cerevisiae mec2-1 strain, active compounds read high
Procedure, shortened: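 Yeast mec2-1 mutant treated with compound. Readout: growth inhibition vs vehicle controls.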

[7] = NCI Yeast Anticancer Drug Screen. Data for the rad14 strain (AID 159);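 note: 0% = growth of vehicle-treated control cultures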; details: S. cerevisiae rad14 strain growth inhibition, active compounds read high
Procedure, shortened: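 Yeast cells carrying a defined DNA-repair defect were exposed to compounds, and growth inhibition was calculated relative to vehicle-treated control cultures.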

[8] = NCI Yeast Anticancer Drug Screen. Data for the sgs1 mgt1 strain (AID 161);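 note: 0% = growth of cultures given vehicle only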; details: S. cerevisiae sgs1 mgt1 strain, active compounds read high
Procedure, shortened: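 Mutant yeast exposed to compound; growth scored against vehicle-only wells.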

[9] = NCI Yeast Anticancer Drug Screen. Data for the CLN2oe strain (AID 163);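 note: 0% = growth of vehicle-only control cultures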; details: S. cerevisiae CLN2oe strain, active compounds read high
Procedure, shortened: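 Read-out: yeast growth inhibition, expressed relative to vehicle-only controls. The strain bears an engineered cell-cycle alteration.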

[10] = NCI Yeast Anticancer Drug Screen. Data for the cln2 rad14 strain (AID 165);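 note: 0% = growth equal to vehicle treated cultures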; details: S. cerevisiae cln2 rad14 strain, active compounds read high
Procedure, shortened: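 cln2 rad14 yeast strain; compound exposure; growth inhibition read vs vehicle controls.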

[11] = NCI Yeast Anticancer Drug Screen. Data for the bub3 strain (AID 167); details: S. cerevisiae bub3 mutant strain, active compounds read high
Procedure, shortened: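 Compounds were applied to a genetically altered yeast strain carrying a cell-cycle control defect. Growth inhibition was scored against vehicle-treated controls.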

[12] = NCI Yeast Anticancer Drug Screen. Data for the wt2 strain (AID 169);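 note: 0% = growth of vehicle-treated yeast cultures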; details: S. cerevisiae wt2 strain growth inhibition, active compounds read high
Procedure, shortened: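 Read-out: growth inhibition versus vehicle-treated control cultures after compound exposure of the yeast strain.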

[13] = NCI Yeast Anticancer Drug Screen. Data for the mlh1 strain (AID 171);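 note: 0% = growth of vehicle-treated control cultures of the same strain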; details: S. cerevisiae mlh1 strain growth inhibition, active compounds read high
Procedure, shortened: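 Read-out: growth inhibition versus vehicle controls. Strain: engineered yeast with a defined DNA repair or cell cycle defect, compound-treated.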

[14] = NCI Yeast Anticancer Drug Screen. Data for the sgs1 strain (AID 173);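 note: 0% = growth of vehicle-only control cultures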; details: S. cerevisiae sgs1 mutant, active compounds read high
Procedure, shortened: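 Read-out: yeast growth inhibition relative to vehicle controls, following compound exposure of a strain with a defined DNA repair/cell cycle alteration.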

[15] = NCI Yeast Anticancer Drug Screen. Data for the mlh1 rad18 strain (AID 175); details: S. cerevisiae mlh1 rad18 strain growth inhibition, active compounds read high
Procedure, shortened: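 Yeast w/ defined DNA-repair lesions; compound exposure; growth vs vehicle controls → % inhibition.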

[16] = NCI Yeast Anticancer Drug Screen. Data for the rad18 strain (AID 177); details: S. cerevisiae rad18 mutant growth inhibition, active compounds read high
Procedure, shortened: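 Readout: growth inhibition vs vehicle controls. Cells: genetically altered yeast strain, DNA repair defect.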

[17] = at 5.0 µM (retest, dose inferred, filed as 0.5)
[18] = at 50.0 µM (retest, dose inferred, filed as 5.0)

Measured: growth inhibition

[N-]=[N+]=NC1=C(c2ccccn2)C(=O)c2cccc3cccc1c23
active: [1]; at 100.0 µM 75% | [3]; at 33.0 µM 74% | [3]; at 100.0 µM 93% | [5]; [18] 71% | [5]; at 100.0 µM 71% | [8]; at 50.0 µM 71.4% | [9]; at 100.0 µM 74% | [16]; at 100.0 µM 85%
inactive: [1]; at 1.2 µM 2% | [1]; at 3.7 µM 4% | [1]; at 11.0 µM 24% | [1]; at 33.0 µM 50% | [2]; at 1.2 µM 2% | [2]; at 3.7 µM 4% | [2]; at 11.0 µM 5% | [2]; at 33.0 µM 14% | [2]; at 100.0 µM 34% | [3]; at 1.2 µM 9% | [3]; at 3.7 µM 16% | [3]; at 11.0 µM 31% | [4]; at 1.2 µM -3% | [4]; at 3.7 µM -1% | [4]; at 11.0 µM 19% | [4]; at 33.0 µM 10% | [4]; at 100.0 µM 41% | [5]; at 1.2 µM 2% | [5]; at 3.7 µM 3% | [5]; [17] 7% | [5]; at 11.0 µM 5% | [5]; at 33.0 µM 53% | [5]; at 50.0 µM 67.2% | [6]; at 1.2 µM 5% | [6]; at 3.7 µM 7% | [6]; [17] -5% | [6]; at 11.0 µM 14% | [6]; at 33.0 µM 37% | [6]; [18] 40% | [6]; at 50.0 µM 63.8% | [6]; at 100.0 µM 61% | [7]; at 1.2 µM 2% | [7]; at 3.7 µM 5% | [7]; at 11.0 µM 11% | [7]; at 33.0 µM 26% | [7]; at 100.0 µM 63% | [8]; [17] -7% | [8]; [18] 28% | [9]; at 1.2 µM -3% | [9]; at 3.7 µM 1% | [9]; at 11.0 µM 5% | [9]; at 33.0 µM 35% | [10]; [17] 38% | [10]; [18] 31% | [10]; at 50.0 µM 67% | [11]; at 1.2 µM -1% | [11]; at 3.7 µM 4% | [11]; [17] -11% | [11]; at 11.0 µM 18% | [11]; at 33.0 µM 24% | [11]; [18] 59% | [11]; at 50.0 µM 69.6% | [11]; at 100.0 µM 61% | [12]; at 1.2 µM -1% | [12]; at 3.7 µM -1% | [12]; at 11.0 µM 5% | [12]; at 33.0 µM 26% | [12]; at 100.0 µM 63% | [13]; at 1.2 µM 4% | [13]; at 3.7 µM -2% | [13]; at 11.0 µM 7% | [13]; at 33.0 µM 19% | [13]; at 100.0 µM 42% | [14]; at 1.2 µM -2% | [14]; at 3.7 µM 1% | [14]; at 11.0 µM 6% | [14]; at 33.0 µM 37% | [14]; at 100.0 µM 67% | [15]; [17] 4% | [15]; [18] 52% | [15]; at 50.0 µM 59% | [16]; at 1.2 µM 0% | [16]; at 3.7 µM 6% | [16]; at 11.0 µM 12% | [16]; at 33.0 µM 58%

N#C/C(=C\c1cccc(OCc2ccccc2)c1)c1ccc([N+](=O)[O-])cc1
inactive: [1]; at 1.2 µM -24% | [1]; at 3.7 µM -19% | [1]; at 11.0 µM -26% | [1]; at 33.0 µM -28% | [1]; at 100.0 µM -37% | [2]; at 1.2 µM -18% | [2]; at 3.7 µM -4% | [2]; at 11.0 µM -22% | [2]; at 33.0 µM -28% | [2]; at 100.0 µM -33% | [3]; at 1.2 µM -66% | [3]; at 3.7 µM -49% | [3]; at 11.0 µM -63% | [3]; at 33.0 µM -82% | [3]; at 100.0 µM -88% | [4]; at 1.2 µM -35% | [4]; at 3.7 µM -29% | [4]; at 11.0 µM -61% | [4]; at 33.0 µM -53% | [4]; at 100.0 µM -71% | [5]; at 1.2 µM -5% | [5]; at 3.7 µM -25% | [5]; [17] 53% | [5]; at 11.0 µM -22% | [5]; at 33.0 µM -23% | [5]; at 50.0 µM 10.9% | [5]; at 100.0 µM -23% | [6]; at 1.2 µM -88% | [6]; at 3.7 µM -74% | [6]; [17] 61% | [6]; at 11.0 µM -81% | [6]; at 33.0 µM -91% | [6]; at 50.0 µM 14.2% | [6]; at 100.0 µM -96% | [7]; at 1.2 µM -43% | [7]; at 3.7 µM -48% | [7]; at 11.0 µM -24% | [7]; at 33.0 µM -51% | [7]; at 100.0 µM -84% | [8]; [17] -10% | [8]; [18] 43% | [8]; at 50.0 µM 27.9% | [9]; at 1.2 µM 11% | [9]; at 3.7 µM -17% | [9]; at 11.0 µM -28% | [9]; at 33.0 µM -31% | [9]; at 100.0 µM -39% | [10]; [17] 33% | [10]; [18] 43% | [10]; at 50.0 µM 0.05% | [11]; at 1.2 µM -28% | [11]; at 3.7 µM -42% | [11]; [17] -5% | [11]; at 11.0 µM -37% | [11]; at 33.0 µM -40% | [11]; [18] 29% | [11]; at 50.0 µM 61.1% | [11]; at 100.0 µM -60% | [12]; at 1.2 µM -34% | [12]; at 3.7 µM -43% | [12]; at 11.0 µM -49% | [12]; at 33.0 µM -61% | [12]; at 100.0 µM -75% | [13]; at 1.2 µM -44% | [13]; at 3.7 µM -41% | [13]; at 11.0 µM -51% | [13]; at 33.0 µM -64% | [13]; at 100.0 µM -72% | [14]; at 1.2 µM -39% | [14]; at 3.7 µM -47% | [14]; at 11.0 µM -64% | [14]; at 33.0 µM -54% | [14]; at 100.0 µM -59% | [15]; [17] 50% | [15]; at 50.0 µM 15.2% | [16]; at 1.2 µM -26% | [16]; at 3.7 µM -29% | [16]; at 11.0 µM -24% | [16]; at 33.0 µM -49% | [16]; at 100.0 µM -36%
active: [5]; [18] 97% | [6]; [18] 96% | [15]; [18] 98%
